Experiment [1] has as its target Cellular tumor antigen p53 (Homo sapiens) (UniProt P04637). The experiment in a line: TOX21_p53_BLA_p2_ratio: Tox21 HCT-116 p53 Agonism Beta-lactamase Assay, Ratio, Phase 2 (AID 2283592). The method in brief: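 In this cell-based reporter format, HCT116 cells were dosed with chemicals delivered from DMSO by 217-fold dilution and incubated 16 h at 37C. Emission at 460 and 530 nm after 2 h CCF4-AM loading provided the ratio, fitted upward versus DMSO.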

A short description of experiment [2]: TOX21_p53_BLA_p3_viability: Viability Assessment in the Tox21 HCT-116 p53 Agonism Beta-lactamase Assay, Phase 3 (AID 2283593).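 Also: cells exposed to compound for 16 h before reading.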 The method in brief:
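HCT-116 cells (4000/well) rested 5 h at 37C, then got DMSO compounds by pin tool (217-fold dilution) for 16 h at 37C, 5% CO2. After the bla read, CellTiter-Glo was added and luminescence read at 30 min, room temperature.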

A short description of experiment [3]: TOX21_p53_BLA_p4_viability: Viability Assessment in the Tox21 HCT-116 p53 Agonism Beta-lactamase Assay, Phase 4 (AID 2283597).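 Also: hits lower the luminescence signal meaning cytotoxicity.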 An outline of the steps:
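We seeded HCT116 p53 reporter cells at 4000/well and waited 5 h. We then added compounds in DMSO at a 217-fold dilution and incubated for 16 h. Viability was read as CellTiter-Glo luminescence after 30 min at RT.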

Experiment [4] is described as follows: TOX21_p53_BLA_p5_viability: Viability Assessment in the Tox21 HCT-116 p53 Agonism Beta-lactamase Assay, Phase 5 (AID 2283600). An outline of the steps: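 Compounds, pinned from DMSO at 217-fold dilution, were left on the cells for 16 h. The viability endpoint was ATP content measured by CellTiter-Glo luminescence, where falling signal reflects cytotoxicity.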

A short description of experiment [5]: Tanguay_ZF_120hpf_MORT_legacy: (Legacy) Oregon State University Tanguay Lab 120 Hour Post-fertilization zebrafish Assay for Mortality (AID 2283633).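 As to AC50: fitted as increase in binary mortality versus DMSO negative control.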 The method in brief: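 Brightfield scoring of embryo death (binary) at 24 and 120 hpf; static exposure 6–120 hpf, 28C, sealed and foil-covered. Pronase-dechorionated 5D wild-type larvae, single embryo per well. DMSO 0.64% v/v; trimethyltin chloride 5uM positive control.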

Experiment [6] can be described thus: Tanguay_ZF_120hpf_AXIS_legacy: (Legacy) Oregon State University Tanguay Lab 120 Hour Post-fertilization zebrafish Assay for Body Axis Malformation (AID 2283635).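 As to AC50: potency for an increased fraction of larvae scored with body axis malformation.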 The method in brief:
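Embryos: 5D wild-type, pronase-dechorionated 4 hpf; static exposure 6–120 hpf, 28C, sealed, dark, 1 embryo/well, 0.64% DMSO. 120 hpf axis malformation scored present/absent; dead embryos excluded. Analysed as gain of signal vs DMSO.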

Experiment [7] in a line: Tanguay_ZF_120hpf_YSE_legacy: (Legacy) Oregon State University Tanguay Lab 120 Hour Post-fertilization zebrafish Assay for Yolk Sac Edema (AID 2283634).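 As to AC50: actives raise the incidence of yolk sac edema above the DMSO baseline.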 The method in brief: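 Binary brightfield scoring of yolk sac edema at 120 hpf; DMSO baseline, gain-of-signal fitting. Dechorionated 5D larvae, one per well, static exposure 6–120 hpf, 28C, 0.64% DMSO. Dead embryos not scored.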

The target of experiment [8] is Cellular tumor antigen p53 (Homo sapiens) (UniProt P04637). In words: TOX21_p53_BLA_p5_ratio: Tox21 HCT-116 p53 Agonism Beta-lactamase Assay, Ratio, Phase 5 (AID 2283599). An outline of the steps:
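HCT-116 cells carrying a p53-inducible beta-lactamase reporter were seeded at 4000 cells/well and dosed after 5 h with compound in DMSO (217-fold dilution). After 16 h at 37C, CCF4-AM substrate was added for 2 h, and the 460/530 nm emission ratio was scored as gain-of-signal versus DMSO.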

Experiment [9] shares this target. In words: TOX21_p53_BLA_p3_ratio: Tox21 HCT-116 p53 Agonism Beta-lactamase Assay, Ratio, Phase 3 (AID 2283596). The method in brief: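 HCT116 p53-bla cells (4000/well) given compound in DMSO (217-fold dilution) after 5 h, incubated 16 h at 37C. CCF4-AM substrate 2 h at room temperature; 460/530 nm emission ratio, gain fitted against DMSO.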
Experiment [10] shares this target. The experiment in a line: TOX21_p53_BLA_p4_ratio: Tox21 HCT-116 p53 Agonism Beta-lactamase Assay, Ratio, Phase 4 (AID 2283601). The method in brief:
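HCT116 cells carrying an inducible beta-lactamase reporter were plated at 4000 cells/well, rested 5 h, then exposed to compounds in DMSO (217-fold dilution) for 16 h at 37C. CCF4-AM substrate was loaded 2 h at room temperature; 460/530 nm emission ratio scored gain-of-signal versus DMSO.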

“And” between values parts separate entries of the source, which are not always exact repeats. Identical values can stand only once. Records with an inconclusive call do not appear. Some structures have more than one record in an assay (separate samples or runs), and their calls can disagree. The source made the active and inactive calls. The calls were made as follows: active = hit-call score of the fitted dose curve at least 0.9, where 1 is the maximum; inconclusive = response in the unintended direction; inactive = score below 0.9.

Cellular tumor antigen p53 (Homo sapiens), sequence (P04637 whole entry, looked up): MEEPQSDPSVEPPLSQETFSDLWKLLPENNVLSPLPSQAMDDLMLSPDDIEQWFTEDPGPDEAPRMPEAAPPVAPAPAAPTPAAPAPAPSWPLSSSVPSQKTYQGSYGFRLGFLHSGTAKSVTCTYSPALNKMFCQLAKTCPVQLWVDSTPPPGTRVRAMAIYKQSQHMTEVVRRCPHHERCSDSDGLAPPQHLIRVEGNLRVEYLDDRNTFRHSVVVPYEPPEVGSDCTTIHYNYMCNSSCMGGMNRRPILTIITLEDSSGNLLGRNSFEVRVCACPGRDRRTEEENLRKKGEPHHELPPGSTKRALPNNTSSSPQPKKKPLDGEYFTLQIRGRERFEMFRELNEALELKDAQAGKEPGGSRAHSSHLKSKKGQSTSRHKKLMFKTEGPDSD

Turning to `ClCCOCCCl`, the outcome in experiment [1], in experiment [2], in experiment [3], in experiment [4], in experiment [5] and in experiment [6] was inactive.
`CCNS(=O)(=O)C(F)(F)C(F)(F)C(F)(F)C(F)(F)C(F)(F)C(F)(F)C(F)(F)C(F)(F)F`: the compound was called inactive in experiment [5]. Besides, the AC50 in experiment [7] was 43 µM (active); in [6], 55.9 µM (active).
Take `CCCSC(=O)N(CCC)CCC`: the result in experiment [3], in experiment [8], in experiment [4], in experiment [5] and in [6] was inactive.
Take `O=C(Nc1ccccc1)c1ccccc1I`: the call in experiment [5] was inactive. The AC50 in [7] is 51.3 µM (active).
As for `c1ccc(C2CO2)cc1` (configuration not stated), the result in experiment [2], in experiment [9], in [8], in [4], in [5] and in experiment [6] was inactive.
On to `CO[C@@H]1[C@H](OC(=O)NC(=O)CCl)CC[C@]2(CO2)[C@H]1[C@@]1(C)O[C@@H]1CC=C(C)C`, for which the compound was called inactive in experiment [2], in [9], in [3], in experiment [8], in [5] and in experiment [6].
Regarding `OCCOCCO`, the call in experiment [5] and in [6] was inactive.
With `Cn1cc(-c2ccccc2)c(=O)c(-c2cccc(C(F)(F)F)c2)c1`, the result in experiment [1], in [9], in experiment [8], in experiment [10], in [5] and in [6] was inactive.
For the compound `O=[N+]([O-])C(Br)(CO)CO`, the result in [5], in experiment [7] and in experiment [6] was inactive.
Consider `c1ccc(NNc2ccccc2)cc1`, for which the result in experiment [1], in [8] and in experiment [5] was inactive.
With `CC(C)N(Cc1ccccc1)C(=O)C(C)(C)C`, the outcome in [2], in experiment [9], in [8], in experiment [5] and in experiment [6] was inactive.
Turning to `Clc1ccccc1Cl`, the outcome in experiment [5], in [7] and in experiment [6] was inactive.
Turning to `CCCCCOC(=O)c1ccccc1C(=O)OCCCCC`, the outcome in experiment [9], in [3], in experiment [8], in [5], in experiment [7] and in experiment [6] was inactive.
Turning to `CCOC(=O)[C@]1(c2ccccc2)Oc2ccccc2[C@@H]1N`, the compound was called inactive in [5], in [7] and in [6].
For the compound `Nc1ccc(Cc2ccc(N)cc2)cc1`, the result in experiment [1], in experiment [3], in experiment [8], in experiment [4], in [10] and in experiment [5] was inactive. Besides, in experiment [6], the compound was classed as inactive.
In the case of `CN(C)c1ccc(C(=O)c2ccc(N(C)C)cc2)cc1`, the AC50 was 748 nM (active) and 1.29 µM (active) in experiment [1]; 690 nM (active) and 351 nM (active) in [8]; 907 nM (active) and 463 nM (active) in experiment [10]; 9.64 µM (active) in experiment [5]; 25.4 µM (active) in experiment [7]; 25.2 µM (active) in experiment [6]. In addition, the outcome in experiment [3] and in experiment [4] was inactive.
For `CC(C)COC(=O)c1ccccc1C(=O)OCC(C)C`, the compound was classed as inactive in experiment [5], in [7] and in [6].
Consider `O=C(O)C1C2CCC(O2)C1C(=O)O` (configuration not stated), for which the outcome in experiment [1], in experiment [9], in [3], in experiment [8], in experiment [10] and in experiment [5] was inactive. The outcome in [7] and in [6] was inactive.
For the compound `CCOc1cccc(C2(N3CCN(c4ccccc4)CC3)CCC(C)CC2)c1` (configuration not stated), the result in [5], in experiment [7] and in [6] was inactive.
As for `C[C@]12C=CC3=C4CCC(=O)C=C4CC[C@H]3[C@@H]1CC[C@@H]2O`, the compound was classed as inactive in [5]. Further, the AC50 in experiment [7] is 48.8 µM (active).
`c1ccc(N=Nc2ccccc2)cc1`: the outcome in experiment [1], in [8], in experiment [5] and in [6] was inactive.
`N#CC(Br)Br`: the outcome in experiment [5] and in experiment [6] was inactive.
In the case of `CCN(CC)CCO`, the result in [1], in experiment [9], in experiment [3], in experiment [8], in experiment [4] and in experiment [5] was inactive. For the same compound, the compound was classed as inactive in [7] and in [6].
For `O=C(N[C@H](c1ccccc1)[C@@H]1CN2CCC1CC2)c1c(Cl)ccc(C(F)(F)F)c1Cl`, the outcome in experiment [1], in experiment [8], in experiment [4] and in experiment [7] was inactive. The AC50 in experiment [5] is 26.7 µM (active); in [6], 1.27 µM (active).
Turning to `CCCCCCCCOC(=O)c1ccc(C(=O)OCCCCCCCC)c(C(=O)OCCCCCCCC)c1`, the result in experiment [2], in experiment [9], in [3], in [8], in experiment [4] and in [10] was inactive. For the same compound, the compound was called inactive in experiment [5], in experiment [7] and in [6].
With `[Cl-].[Cl-].[Hg+2]`, the AC50 in experiment [2] is 68.5 µM (active) and 26.1 µM (active); in [3], 32.1 µM (active) and 9.76 µM (active) and 12 µM (active); in experiment [4], 85.2 µM (active) and 19 µM (active) and 18.5 µM (active); in [5] it was 2.7 µM (active); in [6], 3.84 µM (active). Besides, in experiment [2], the outcome was inactive.
Turning to `O=C(Oc1ccc(Br)cc1)N1CCN2CCC1CC2`, the call in experiment [2], in experiment [3], in experiment [4] and in experiment [5] was inactive. Besides, the AC50 in experiment [6] is 38.3 µM (active).
For the compound `Cc1ccc(N)cc1`, the result in experiment [1], in [3], in experiment [8], in [4], in experiment [10] and in experiment [5] was inactive. For the same compound, the call in experiment [7] was inactive.
Take `[O-][Cl+]O`: the outcome in experiment [1], in [8], in [4], in experiment [5] and in experiment [6] was inactive.

The values are drawn from PubChem BioAssay (EPA / NIEHS).
